# High-throughput results from PubChem.
# Only some compounds are listed: those with a hit (about 7.6% of all), similar ones and a draw of the others.
# ELG1 repair inh: ELG1-dependent DNA repair inhibition; HEK293T ELG1-luciferase reporter, luminescence, 16 h; DNA damage induced by 5-fluorouridine; Potency, µM (top dose mostly 46.1 µM), without a hit: top-dose activity change, negative = inhibition, hits mostly inhibitors; 330,000 compounds, 2.3% hits; note: potency is the fitted concentration of half-maximal effect; % is set by controls: 0 for no effect and ±100 for the full control effect; nearly all actives have a fitted effect of over 55% in size
#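 In this reporter screen, reduction of luminescence relative to DMSO vehicle indicated activity. Compounds and 5-fluorouridine were added together to 2,000 cells per well, incubated for 16 hr at 37 °C, then developed with ONE-Glo.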
# p53 reactivator: mutant p53 re-activation in reporter cells | AID 504706 | H1299 p53-A138V BP100-luciferase reporter, luminescence, 24 h | 320,000 compounds, 0.063% hits | Potency, µM (doses to about 92.2 µM), inactives show top-dose activity change, positive = activation, hits mostly activators; note: potency is the fitted concentration of half-maximal effect; % of control where 0% means no effect; nearly all actives have a fitted effect of over 45% in size
#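 p53-null H1299 cells stably carrying temperature-sensitive p53-A138V and a BP100-luciferase reporter were pinned with compounds (4-point, 1:5 series) and held 24 hrs at 37 deg C. Luminescence was read 10 min after detection reagent.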
# Giardia kill: Giardia lamblia killing; Giardia lamblia trophozoite viability; activity change, % at 7.66 µM, hits read low; 340,000 compounds, 0.15% hits; AID 540267; in the data active = activity change below about -80%; inconclusive = between about -30% and that limit;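 note: parasites exposed to compound for two days anaerobically before the ATP read; % is set by controls: 0 for no effect and ±100 for the full control effect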
#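 Luminescent ATP signal served as the viability read-out, measured 15-30 min after adding ATP detection reagent to trophozoites that had been incubated with compounds for 48 hrs at 37 deg C anaerobically at 100 cells/well.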
# BRCA1 expr act: activators of BRCA1 expression | AID 624202 | 380,000 compounds, 1.1% hits | MCF7-BRCA1-FFLuc reporter, luminescence, 48 h; response scale: scaled: vehicle 0%, 10 µM genistein 100% | Potency, µM (top dose mostly 46.1 µM), without a hit: top-dose activation, actives largely listed as activators; note: potency is the fitted concentration of half-maximal effect; nearly all actives have a fitted effect of over 80% in size
#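 Quantitative HTS in MCF7 cells stably reporting BRCA1 expression via firefly luciferase. Compound treatment lasts 48 h at 37 °C in phenol-red free MEM. Activation is expressed relative to genistein at 10 microM and DMSO.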
# RORg inh: ROR gamma (mouse) transcription inhibition; Drosophila S2 Gal4-RORgamma UAS-luciferase reporter, 20 h; Potency, µM (top dose mostly 53.6 µM), for inactives: at the highest dose activity change, negative = inhibition, hits mostly inhibitors; 310,000 compounds, 5.4% hits; P51450; AID 2551; note: potency is the fitted concentration of half-maximal effect; % is set by controls: 0 for no effect and ±100 for the full control effect; nearly all actives have a fitted effect of over 60% in size
# Target sequence (P51450 whole entry, looked up, the tested form may be a part): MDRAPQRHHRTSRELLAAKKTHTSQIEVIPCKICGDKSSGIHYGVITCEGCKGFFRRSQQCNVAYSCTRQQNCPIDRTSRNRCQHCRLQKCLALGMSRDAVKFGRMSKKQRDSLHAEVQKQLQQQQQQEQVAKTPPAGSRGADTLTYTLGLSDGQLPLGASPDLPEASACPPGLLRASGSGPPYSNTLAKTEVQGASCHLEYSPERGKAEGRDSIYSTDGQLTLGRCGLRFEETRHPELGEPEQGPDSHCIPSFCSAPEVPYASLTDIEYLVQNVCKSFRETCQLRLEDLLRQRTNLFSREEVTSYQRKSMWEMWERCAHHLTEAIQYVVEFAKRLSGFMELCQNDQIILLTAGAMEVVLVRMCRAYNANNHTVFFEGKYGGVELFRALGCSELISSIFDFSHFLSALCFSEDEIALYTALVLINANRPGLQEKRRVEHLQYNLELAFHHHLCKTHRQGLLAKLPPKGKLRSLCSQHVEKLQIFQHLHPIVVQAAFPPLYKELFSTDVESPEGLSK
#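 In this cell-based reporter format, copper sulfate (700 uM final) drives Gal4–ROR gamma fusion expression from a metallothionein promoter in Drosophila Schneider cells; compounds preincubated 1 hr, reporter read after 20 hr at ambient temperature.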
# Gal4-VP16 FLuc: inhibits Gal4-VP16 luciferase reporter, ROR gamma counter-screen; AID 2546; 310,000 compounds, 3.5% hits; Potency, µM (series often up to 53.6 µM), inactives show at the highest dose activity, negative = inhibition, most hits filed as inhibitors; Drosophila S2 Gal4-VP16 UAS-luciferase, luminescence, 20 h;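 note: Gal4-VP16 expression switched on by copper sulfate through the metallothionein promoter; potency is the fitted concentration of half-maximal effect; % is set by controls: 0 for no effect and ±100 for the full control effect; nearly all actives have a fitted effect of over 50% in size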
# * = called active by the depositor; ? = inconclusive; . = no result shown; [ ] = another dose, or the depositor's remark. Unless noted, calls come from the whole dose curve; as a rule, active = well fitted curve in the direction sought with a large enough effect; inconclusive = small, poorly fitted or top-dose-only effect, or another doubt; inactive = no such curve, though single readings can be large; an effect the other way counts as inactive or inconclusive.
SMILES,ELG1 repair inh,p53 reactivator,Giardia kill,BRCA1 expr act,RORg inh,Gal4-VP16 FLuc
Cc1ccc2nc(SCC(=O)Nc3ccccc3N3CCOCC3)c(C#N)cc2c1,4.11µM*,0.9%,-29.5,-4.0%,-38.5%,?
COCCNC(=S)NNC(=O)c1cc(-c2cccnc2)nc2ccccc12,13.2%,14.8%,2.1,-8.9%,12.6µM*,?
CCOc1ccc(NC(=O)NC23CC4CC(CC(C4)C2)C3)cc1,?,?,-3.2,106.4%,11.2%,-6.1%
Cc1ccc(N2CC(NS(=O)(=O)c3cccs3)CC2=O)cc1C (stereo not given),?,7.8%,-6.5,12.1%,.,.
CCOc1ccccc1-c1nc(-c2ccc(C)nc2OC)no1,?,?,-3.7,7.08µM*,-30.8%,-0.7%
Cc1cccc(NC(=O)CSc2cccc3cccnc23)c1,1.8%,-36.6%,-24.9,-24.4%,?,?
C/C(=N\NC(=O)COc1ccccc1-c1ccccc1)c1cccnc1,?,-4.1%,16.3,0.0%,19.9%,5.4%
C=CCNC(=O)C(=O)NCC(c1ccc2c(c1)OCO2)N1CCN(c2ccc(F)cc2)CC1 (stereo not given),-7.6%,?,25.9,-3.4%,-0.2%,-5.9%
CCc1cccc(C)c1NC(=S)NCC(c1cccnc1)N(C)C (stereo not given),-0.5%,-0.4%,23.8,0.8%,-27.2%,8.6%
Cc1ccc(NC(=O)c2ccc(OC(F)F)cc2)cc1S(=O)(=O)N(C)C,?,?,-18.6,-3.2%,?,-2.4%
NC(=O)CCCn1c(C(=O)c2ccc(Cl)cc2)c2ccc([N+](=O)[O-])cc2[n+]1[O-],?,?,-87.1*,-1.5%,.,.
CCCCCOc1ccc(CSCCNC(=S)Nc2ccccc2)cc1,?,?,-8.7,-3.3%,3.16µM*,3.16µM*
CCOc1ccccc1C(=O)N[C@H](C(=O)Nc1ccc(OC)c(S(=O)(=O)N2CCOCC2)c1)C(C)C,?,-0.2%,7.0,-9.6%,-5.5%,-4.7%
Cc1nc2sc(C(c3cccs3)N3CCN(C(=O)c4ccco4)CC3)c(O)n2n1 (stereo not given),1.6%,-4.9%,7.4,-18.0%,?,-5.3%
Cc1ccccc1SCC(=O)OCC(=O)Nc1sccc1C(N)=O,11.7%,?,-13.0,-0.2%,9.9%,-11.8%
CCCCN(CC)CCNC(=O)c1cc2c(C)nc3ccccc3c2o1,-10.3%,-7.1%,-28.0,25.8%,15.9%,-12.9%
CCn1c(C)nc2cc(C(=O)OC(C(F)(F)C(F)F)C(F)(F)C(F)F)ccc21,?,?,1.5,?,7.08µM*,7.08µM*
O=C1CCCC(O)=C1N=Nc1c(Cl)cc(Cl)cc1Cl,15.3%,?,-0.7,-45.0%,11.2µM*,?
COC(=O)c1c(C(=O)OC)c2ccccn2c1C(=O)c1ccc([N+](=O)[O-])cc1,?,2.9%,-28.6,-3.0%,-7.3%,-12.0%
CSc1ccccc1OCc1cc(C(=O)N(C)Cc2c(C)n[nH]c2C)no1,-1.7%,2.5%,1.0,-1.7%,25.9%,-1.3%
CCOc1ccc2oc(-c3ccccc3)c(C(=O)N(C)C)c2c1,?,-6.3%,?,-6.5%,0.8%,14.6%
Fc1ccc(/C=N/NC2=Nc3cccc4cccc2c34)cc1,?,45.9%,2.2,-27.4%,1.12µM*,?
C/C(=N\NC(=O)c1ccc(O)cc1)c1ccc(N2CCOCC2)cc1,20.8%,1.2%,22.2,5.9%,1.78µM*,?
C=CCn1c(-c2cccc(S(=O)(=O)N(CC)CC)c2)n[nH]c1=S,3.1%,-3.4%,-2.6,0.0%,?,1.7%
COc1ccc(N=Cc2nc(-c3ccccc3)oc2OC(=O)c2ccccc2)cc1,?,?,-9.5,6.31µM*,-14.2%,?
SMILES,ELG1 repair inh,p53 reactivator,Giardia kill,BRCA1 expr act,RORg inh,Gal4-VP16 FLuc
COc1cc(/C=C2\COC/C(=C\c3cc(OC)c(OC)c(OC)c3)C2=O)cc(OC)c1OC,?,-13.1%,?,-94.0%,3.16µM*,5.01µM*
Cc1oc(-c2cccs2)nc1CSCC(=O)NC1CC1,-2.8%,0.2%,-10.7,0.0%,3.2%,0.5%
O=C(NCc1ccco1)NC(=O)c1csc([N+](=O)[O-])c1,5.1%,9.6%,-81.8*,9.4%,16.1%,-11.0%
Cc1c(C(=O)CN2CCCC(C)(C)C2)c2ccccc2n1C,-3.0%,-3.9%,10.5,7.3%,-7.4%,-15.4%
CC1CCN(c2[nH]c(=S)c(C#N)c3c2CCCC3)CC1,-20.3%,5.0%,3.2,6.5%,7.08µM*,?
O=C(CCCN1C(=O)/C(=C/c2cccs2)SC1=S)NNC(=O)c1ccccc1O,-22.6%,-2.6%,-11.8,-84.8%,-34.0%[10 µM],?
CC(=O)C1=C(C)NC(SCC(=O)c2ccc(F)cc2)=C(C#N)C1CC(C)C (stereo not given),?,?,8.4,6.1%,5.62µM*,7.08µM*
OC(C#Cc1ccccn1)c1cccs1 (stereo not given),?,-30.6%,-20.5,-20.6%,10µM*,4.47µM*
COc1cc(C(=O)Nc2nnc(C)s2)cc(OC)c1OC,24.5%,1.4%,23.6,-25.4%,7.08µM*,5.9%
O=C(c1cccc(NC2=NC3CS(=O)(=O)CC3S2)c1)N1CCN(c2ncccn2)CC1 (stereo not given),14.1%,14.0%,-6.9,28.4%,-17.3%,1.3%
Cc1ccc(-n2nc3c(=O)n(CC(=O)NCCc4ccc(Cl)cc4)nc(C)c3c2C)cc1,-26.0%,2.1%,10.0,-21.0%,44.2%,12.6µM*
CC/C(=N\NC(=S)Nc1ccc(OC)cc1)c1ccc(OC(F)F)cc1,-14.9%,4.9%,-7.4,-65.1%,12.6µM*,?
CCC12CN(C(=O)c3ccco3)CC(CC)(CN(C(=O)c3ccco3)C1)C2=O,1.3%,20.6%,2.0,-14.2%,-4.4%,-1.6%
S=c1nc2ccccc2c2nc(-c3ccccc3Cl)[nH]n12,?,18.0%,14.2,-17.0%,0.355µM*,1.58µM*
COC(=O)[C@]1(CC(C)C)N[C@H](c2ccc(-c3ccccc3)cc2)[C@@H]2C(=O)N(C)C(=O)[C@@H]21,-8.1%,4.6%,10.8,-31.2%,.,.
CCNc1nc(NCC)nc(N/N=C(\C)c2ccc(OC)cc2)n1,?,-2.6%,-5.0,-12.5%,7.08µM*,?
COc1ccc(/C=N/Nc2nc(Nc3ccccc3)nc(N3CCCC3)n2)cc1[N+](=O)[O-],?,3.4%,5.6,-62.4%,12.6µM*,-30.0%
CCOc1ccc(C(CCc2ccccc2)NC(=O)c2ccccc2OC)cc1OCC (stereo not given),?,-0.5%,-1.6,-30.0%,7.94µM*,?
COC(=O)C1=C(C(=O)OC)[C@@H]2Nc3ccccc3[C@@]23C[C@@H](C(=O)OC)N(C(=O)COCc2ccccc2)C3=N1,.,.,-2.0,0.0%,.,.
CCc1ccc(NC(=S)N2CCCCCCC2)cc1,?,-0.7%,-22.1,?,5.62µM*,?
CN(CC(=O)Nc1ccc(F)c(F)c1F)C(=O)c1cc(-c2ccncc2)nc2ccccc12,23.1µM*,-7.1%,5.7,-24.5%,.,.
CC[C@]12c3[nH]c4cc(-c5ccco5)ccc4c3CCN1C(=O)[C@@H](CC(=O)NCCc1ccccn1)C[C@@H]2C(=O)N1CCN(C(=O)c2ccco2)CC1,-17.1%,-11.4%,-10.4,-3.5%,.,.
